Laboratory results: PubChem BioAssay (NCATS)
Records with an inconclusive call do not appear. Active and inactive are the calls of the source. Calls follow the shape of the dose curve; as a rule, active = well fitted inhibition curve with a large enough effect; inconclusive = small, poorly fitted or top-dose-only effect; inactive = flat fitted curve, though single readings scatter.

What was measured:
CRL-7250 = normal cell line; assay: Cytotoxic Profiling of Annotated Libraries Using Quantitative High-Throughput Screening (AID 1296008); conditions: Five cell lines viability, CellTiter-Glo ATP luminescence, 48-72 h; max response: stronger effect = lower value; as to max response: % is scaled to controls: 0 for no effect and ±100 for the full control effect
Procedure, shortened: (§1)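 Cytotoxicity was measured as CellTiter-Glo ATP luminescence, read after 10 min at room temperature. Compound treatment of the cells lasted 48 or 72 hr at 37 degrees Celsius in a qHTS format.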

HEK293 = assay: as above; conditions: Five cell lines viability, CellTiter-Glo ATP luminescence, 48-72 h; max response: stronger effect = lower value
Procedure, shortened: as §1

HaCat [1] = assay: as above; conditions: Five cell lines viability, CellTiter-Glo ATP luminescence, 48-72 h; max response: stronger effect = lower value
Procedure, shortened: as §1

KB-3-1 = assay: as above; conditions: Five cell lines viability, CellTiter-Glo ATP luminescence, 48-72 h; max response: stronger effect = lower value
Procedure, shortened: as §1

NIH3T3 = assay: as above; conditions: Five cell lines viability, CellTiter-Glo ATP luminescence, 48-72 h; max response: stronger effect = lower value
Procedure, shortened: as §1

HACAT [2] = assay: qHTS assay to identify novel small-molecules to repurpose for Merkel cell carcinoma treatment (AID 1296009); conditions: MCC and control cell lines, CellTiter-Glo viability, 72 h; at 44.8 µM (top of the series) unless noted
Procedure, shortened: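 72 hr, 37 degree celsius; NPC 8-pt / MIPE 11-pt dose response; compound pinned in DMSO; CellTiter-Glo, 10 min RT, luminescence; normalized to no-cell and DMSO controls.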

Measured: max response
Also: nearly all actives have a fitted effect of over 60% in size.

CCCC(C(=O)O)c1c(C)nc2ccc(Cl)cc2c1-c1ccccc1 (stereo not given)
inactive: CRL-7250 3.26% | HEK293 -5.83% | HaCat [1] | KB-3-1 2.25% | NIH3T3 1.27% | HACAT [2]

CC1(C)CC[C@]2(C(=O)O[C@@H]3O[C@H](CO)[C@@H](O)[C@H](O)[C@H]3O)CC[C@]3(C)C(=CCC4[C@@]5(C)CC[C@H](O[C@H]6O[C@H](CO)[C@@H](O)[C@H](O[C@@H]7O[C@H](CO)[C@@H](O)[C@H](O)[C@H]7O)[C@H]6O)C(C)(C)C5CC[C@]43C)[C@@H]2C1 (stereo not given in full)
inactive: CRL-7250 -1.95% | HEK293 -4.45% | HaCat [1] | KB-3-1 4.79% | NIH3T3 | HACAT [2] inactive [at 9.27 µM]

CC1C(O)C(O)C2C(C(=O)OCCc3ccc(O)cc3)=COC(O[C@@H]3O[C@H](CO)[C@@H](O)[C@H](O)[C@H]3O)C12 (stereo not given in full)
inactive: CRL-7250 | HEK293 -0.685% | HaCat [1] | KB-3-1 -9.14% | NIH3T3 2.97% | HACAT [2] inactive [at 17.4 µM]

C=CCc1cc(OC)c(OC(C)C(O)c2ccc(O)c(OC)c2)c(OC)c1 (stereo not given)
inactive: CRL-7250 -6.23% | HEK293 0.874% | HaCat [1] | KB-3-1 -7.75% | NIH3T3 -6.43% | HACAT [2]

CCOC(=O)CSc1nc2c(sc3ccccc32)c(=O)n1CCCN1CCCC1
inactive: CRL-7250 | HEK293 -12.6% | HaCat [1] | KB-3-1 | NIH3T3 | HACAT [2]

Cc1nc(-c2cccnc2)sc1C(=O)Nc1ccccc1-c1cn2c(CN3CCOCC3)csc2n1
inactive: CRL-7250 -2.14% | HEK293 -4.67% | HaCat [1] | KB-3-1 -10.4% | NIH3T3 -1.07% | HACAT [2]

CC1=C[C@H]2[C@@H](CC1=O)[C@H](C)C[C@H](O)[C@H]2C(C)C
inactive: CRL-7250 -22.7% | HEK293 -24.5% | HaCat [1] | KB-3-1 -6.12% | NIH3T3 -7.42% | HACAT [2]

OC[C@H]1O[C@@H](OCCc2ccccc2)[C@H](O[C@@H]2OC[C@@H](O)[C@H](O)[C@H]2O)[C@@H](O)[C@@H]1O
inactive: CRL-7250 | HEK293 4.26% | HaCat [1] | KB-3-1 9.19% | NIH3T3 | HACAT [2] inactive [at 17.4 µM]

CC(C)c1ccc2c(c1)C(O)CC1C(C)(CO)CCCC21C (stereo not given)
inactive: CRL-7250 -14% | HEK293 -7.86% | HaCat [1] | KB-3-1 9.46% | NIH3T3 -1.6% | HACAT [2]

CC(C)(O)C(O)C(=O)OCc1ccc(O[C@@H]2O[C@H](CO)[C@@H](O)[C@H](O)[C@H]2O)cc1 (stereo not given in full)
inactive: CRL-7250 -9.18% | HEK293 2.94% | HaCat [1] | KB-3-1 | NIH3T3 -2.16% | HACAT [2] inactive [at 17.4 µM]

Cc1cc(OCCN2CCOCC2)nn1-c1ccc2ccccc2c1
inactive: CRL-7250 -11.2% | HEK293 -15.6% | HaCat [1] | KB-3-1 -10.7% | NIH3T3 2.01% | HACAT [2]

CC1(C)CC[C@]2(C(=O)O)[C@H](O)C[C@]3(C)C(=CCC4[C@@]5(C)CC[C@H](O[C@@H]6OC[C@@H](O)[C@H](O)[C@H]6O)[C@@](C)(C(=O)O)C5CC[C@]43C)[C@@H]2C1 (stereo not given in full)
inactive: CRL-7250 -5.63% | HEK293 0.0666% | HaCat [1] | KB-3-1 9.63% | NIH3T3 0.796% | HACAT [2] inactive [at 17.4 µM]

COc1ccc(/C=C/C(=O)O[C@@H]2[C@@H](O)[C@@H](O)[C@H](O[C@H]3[C@@H]4C=CO[C@@H](O[C@@H]5O[C@H](CO)[C@@H](O)[C@H](O)[C@H]5O)[C@@H]4[C@@]4(CO)O[C@@H]34)O[C@H]2C)cc1
inactive: CRL-7250 -8.85% | HEK293 -4.15% | HaCat [1] | KB-3-1 1.26% | NIH3T3 0.471% | HACAT [2] inactive [at 17.4 µM]

CC(C)=CCC[C@](C)(O[C@@H]1O[C@H](CO[C@@H]2OC[C@H](O)[C@H](O)[C@H]2O)[C@@H](O)[C@H](O)[C@H]1O)[C@H]1CC[C@]2(C)[C@@H]1[C@H](O)C[C@@H]1[C@@]3(C)CC[C@H](O[C@@H]4O[C@H](CO)[C@@H](O)[C@H](O)[C@H]4O[C@@H]4O[C@H](CO)[C@@H](O)[C@H](O)[C@H]4O)C(C)(C)[C@@H]3CC[C@]12C
inactive: CRL-7250 | HEK293 3.96% | HaCat [1] | KB-3-1 1.14% | NIH3T3 | HACAT [2] inactive [at 17.4 µM]

Cc1ccc(Nc2nnc(-c3ccc([N+](=O)[O-])cc3)o2)cc1Cl
inactive: CRL-7250 | HEK293 -16.7% | HaCat [1] | KB-3-1 -2.92% | NIH3T3 | HACAT [2]

CC1(C)C[C@H]2C=C(C=O)[C@]3(C(=O)O)C[C@]3(C)[C@H]2C1
inactive: CRL-7250 -0.156% | HEK293 -14% | HaCat [1] | KB-3-1 6.21% | NIH3T3 0.712% | HACAT [2]

CN(C)c1ccc(C2O[C@@H](c3ccccc3)C[C@H](c3ccccc3)O2)cc1 (stereo not given in full)
inactive: CRL-7250 | HEK293 -10.1% | HaCat [1] | KB-3-1 | NIH3T3 4.55% | HACAT [2]

C=C1CC/C=C(/C(=O)O)CCC2C1CC2(C)C (stereo not given)
inactive: CRL-7250 -2.67% | HEK293 -4.76% | HaCat [1] | KB-3-1 4.31% | NIH3T3 | HACAT [2]

CCC/C=C/C=C/C1CC(O)C(O)C(=O)C1CO (stereo not given)
inactive: CRL-7250 | HEK293 -5.36% | HaCat [1] | KB-3-1 | NIH3T3 | HACAT [2]

CC1(C)CC[C@]2(C(=O)O)CC[C@]3(C)C(=CCC4[C@@]5(C)C[C@H](O)[C@H](O[C@@H]6O[C@H](CO)[C@@H](O)[C@H](O)[C@H]6O)[C@@](C)(CO)C5[C@H](O)C[C@]43C)[C@@H]2C1 (stereo not given in full)
inactive: CRL-7250 3.07% | HEK293 0.861% | HaCat [1] | KB-3-1 3.96% | NIH3T3 | HACAT [2] inactive [at 17.4 µM]

C/C=C1/[C@H](O[C@@H]2O[C@H](CO)[C@@H](O)[C@H](O)[C@H]2O)OC=C2C(=O)O[C@@H]3C[C@@H](C(C)CO)[C@H](COC(=O)C[C@H]21)[C@H]3C (stereo not given in full)
inactive: CRL-7250 3.26% | HEK293 -21.8% | HaCat [1] | KB-3-1 | NIH3T3 1.25% | HACAT [2] inactive [at 17.4 µM]

NCCCCN(Cc1nc2ccccc2[nH]1)[C@H]1CCCc2cccnc21
inactive: CRL-7250 -5.02% | HEK293 -0.584% | HaCat [1] | KB-3-1 1.94% | NIH3T3 | HACAT [2] inactive [at 17.4 µM]

COc1cc(CO)cc(OC)c1O[C@@H]1O[C@H](CO)[C@@H](O)[C@H](O)[C@H]1O
inactive: CRL-7250 -11.4% | HEK293 -2.97% | HaCat [1] | KB-3-1 4.69% | NIH3T3 | HACAT [2]

Cc1ccc(-n2nc(C(C)(C)C)cc2NC(=O)Nc2cc(COc3cccnc3)[nH]n2)cc1
inactive: CRL-7250 -4.33% | HEK293 -3.79% | HaCat [1] | KB-3-1 | NIH3T3 | HACAT [2]

CS(=O)(=O)c1ccccc1N1CCN(c2nc3c(c(=O)[nH]2)CSCC3)CC1
inactive: CRL-7250 0.787% | HEK293 1.58% | HaCat [1] | KB-3-1 -11.7% | NIH3T3 -5.12% | HACAT [2]
